# Results: PubChem BioAssay (EPA / NIEHS)
# Several values for one entry are separate records, joined by “and”; a condition that tells them apart may be missing. Equal values may be shown once. Results filed as inconclusive are left out. Some compounds were tested as several samples or in several runs, with calls that do not always agree. Activity calls are given as the source filed them. The calls were made as follows, unless noted: active = hit-call score of the fitted dose curve at least 0.9, where 1 is the maximum; inactive = score below 0.9.
# Experiments:
# [1] = ATG_NFI_CIS: Attagene CIS-FACTORIAL HepG2 Assay for human Nuclear Factor I (NFI) (AID 2282989); conditions: HepG2 cis-regulatory reporter, NFI response element transcription; actives raise or lower the signal
# In short: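 Transfected HepG2 liver cells, exposed 24 h, supplied total RNA for oligo(dT) reverse transcription and reporter-specific PCR. Labelled, HpaI-cut fragments were sized by capillary electrophoresis; DMSO set the baseline for bidirectional fitting.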
# [2] = molecular target: Myc proto-oncogene protein (Homo sapiens) (UniProt P01106); test: ATG_Myc_CIS: Attagene CIS-FACTORIAL HepG2 Assay for human Myelocytomatosis (Myc) Proto-Oncogene Transcription Factor (AID 2282990); conditions: HepG2, Attagene cis-reporter transcription factor activity; actives raise or lower the signal
# In short: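 Fluorescence intensity of reporter-specific cDNA fragments, separated by capillary electrophoresis, gives the signal. Transfected HepG2 cells carrying cis-promoter reporter constructs are incubated with compound for 24 h; DMSO serves as baseline.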
# [3] = ATG_NF_kB_CIS: Attagene CIS-FACTORIAL HepG2 Assay for human Nuclear Factor Kappa B (NF-kB) (AID 2282991); conditions: HepG2 Attagene cis-factorial NF-kB reporter mRNA; actives raise or lower the signal
# In short: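 Fluorescence of labelled RT-PCR products separated by capillary electrophoresis gives reporter mRNA levels from transfected HepG2 cells exposed 24 h; values are fitted in both directions relative to DMSO.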
# [4] = ATG_NRF2_ARE_CIS: Attagene CIS-FACTORIAL HepG2 Assay for human Nuclear Factor Erythroid 2 Related Factor 2 (NFR2) response to Antioxidant Response Elements (ARE) (AID 2282992); conditions: HepG2 Attagene ARE/NRF2 reporter, transcription factor activity; actives raise or lower the signal
# In short: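 Readout: reporter mRNA quantified by RT-PCR plus FAM-labelled primer extension, HpaI digestion and capillary electrophoresis, 24 h after dosing transfected HepG2 cells. Gain or loss of signal is fitted bidirectionally against DMSO baseline.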
# [5] = ATG_Oct_MLP_CIS: Attagene CIS-FACTORIAL HepG2 Assay for human Octamer-Binding Transcription Factor (Oct) (AID 2282993); conditions: HepG2 Attagene cis-factorial Oct reporter, mRNA; actives raise or lower the signal
# In short: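 Using HepG2 cells bearing transfected cis-reporter constructs, mRNA induction was read after 24 h by fluorescent RT-PCR and capillary electrophoresis, with DMSO defining baseline for gain- or loss-of-signal fits.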
# [6] = molecular target: Cellular tumor antigen p53 (Homo sapiens) (UniProt P04637); test: ATG_p53_CIS: Attagene CIS-FACTORIAL HepG2 Assay for human p53 Transcription Factor (AID 2282994); conditions: HepG2 p53 cis-element reporter, Attagene mRNA; actives raise or lower the signal
# In short: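 Read-out: reporter mRNA by RT-PCR plus capillary electrophoresis with fluorescence detection. Human HepG2 liver cells carried transfected multi-reporter cis-element constructs, dosed 24 h. Gain or loss of signal fitted bidirectionally against DMSO control.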
# [7] = BSK_3C_TissueFactor: BioMAP Diversity Plus: 3C Assay for Tissue Factor Biomarker Activity (AID 2282997); conditions: BioMAP 3C HUVEC, tissue factor biomarker readout; actives raise or lower the signal
# In short: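 After a 24 h chemical exposure of primary human umbilical vein endothelial cells, Tissue Factor levels were quantified by ELISA.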
# [8] = BSK_3C_VCAM1: BioMAP Diversity Plus: 3C Assay for Vascular cell adhesion molecule 1 (VCAM1) Biomarker Activity (AID 2282999); conditions: BioMAP 3C HUVEC, VCAM1 ELISA, cytokine-stimulated; actives raise or lower the signal
# In short: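 HUVEC primary cells, 24 h compound exposure; VCAM-1 by ELISA; gain/loss of signal fitted bidirectionally vs DMSO baseline.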
# [9] = BSK_4H_Eotaxin3: BioMAP Diversity Plus: 4H Assay for Eotaxin 3 Biomarker Activity (AID 2283000); conditions: primary human endothelial cells (HUVEC); actives raise or lower the signal;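 as to outcome: CCL26 protein level quantified by ELISA in parallel with SRB cytotoxicity check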
# In short: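 Chemicals were added to human umbilical vein endothelium cultures, and Eotaxin-3 was quantified by ELISA at 24 h. Values were derived by bidirectional fitting with DMSO serving as negative control and activity baseline.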
# [10] = molecular target: human Peroxisome Proliferator-activated Receptor alpha (PPARa), PPARA (gene 5465) (UniProt Q07869); test: ATG_PPARa_TRANS: Attagene TRANS-FACTORIAL HepG2 Assay for human Peroxisome Proliferator-activated Receptor alpha (PPARa) (AID 2283001; active = hit-call score of the fitted dose curve at least 0.9, where 1 is the maximum;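 as to AC50: potency for gain of reporter signal over DMSO so agonist or activator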)
# In short: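 Transient HepG2 transfection, GAL4-UAS reporters, NR-Gal4 chimeras; 24 h compound exposure. Readout: reporter transcripts by RT-PCR, 6-FAM primer extension, HpaI digest, capillary electrophoresis. Positive direction vs DMSO baseline.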
# [11] = molecular target: human Peroxisome Proliferator-activated Receptor delta (PPARd), PPARD (gene 5467) (UniProt Q03181); test: ATG_PPARd_TRANS: Attagene TRANS-FACTORIAL HepG2 Assay for human Peroxisome Proliferator-activated Receptor delta (PPARd) (AID 2283002; active = hit-call score of the fitted dose curve at least 0.9, where 1 is the maximum)
# In short: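 Fluorescence from capillary electrophoresis of labelled RT-PCR reporter fragments gives the signal; DMSO sets baseline. Cells: HepG2 transiently carrying GAL4-UAS reporter units plus chimeric nuclear receptor-Gal4 proteins, exposed to chemicals for 24 h.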
# [12] = read-out: Intercellular Adhesion Molecule 1 (ICAM1), ICAM1 (gene 3383); test: BSK_3C_ICAM1: BioMAP Diversity Plus: 3C Assay for Intercellular Adhesion Molecule 1 (ICAM1) Biomarker Activity (AID 2283003); conditions: primary human endothelial cells (HUVEC); actives raise or lower the signal
# In short: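 ELISA read-out of ICAM-1; HUVEC (primary human), 3C system, 24 h post-dosing; bidirectional fit vs DMSO baseline.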
# [13] = molecular target: human Retinoic Acid Receptor beta (RARb), RARB (gene 5915) (UniProt P10826); test: ATG_RARb_TRANS: Attagene TRANS-FACTORIAL HepG2 Assay for human Retinoic Acid Receptor beta (AID 2283004; active = hit-call score of the fitted dose curve at least 0.9, where 1 is the maximum)
# In short: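 Transient transfection of HepG2 with multiple reporter units → chemical dosing, 24 h → total RNA isolation → RT with oligo(dT) → reporter-specific PCR, 6-FAM primer extension, HpaI digest → capillary electrophoresis. Positive direction vs DMSO control.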
# [14] = molecular target: Retinoic acid receptor alpha (Homo sapiens) (UniProt P10276); test: ATG_RARa_TRANS: Attagene TRANS-FACTORIAL HepG2 Assay for human Retinoic Acid Receptor alpha (RARa) (AID 2283005; active = hit-call score of the fitted dose curve at least 0.9, where 1 is the maximum)
# In short: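 HepG2 transiently transfected with multiplex GAL4-UAS reporter units including a human RARa–GAL4 chimera; 24 h compound exposure. Reporter mRNA quantified by RT-PCR, 6-FAM labeling and capillary electrophoresis; gain of signal versus DMSO.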
# [15] = BSK_3C_Proliferation: Cell Proliferation Assessment in the BioMAP Diversity Plus: 3C Assay (AID 2283006); conditions: primary human endothelial cells (HUVEC);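 as to AC50: potency may reflect either rise or fall in cell number versus DMSO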
# In short: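 HUVEC, sub-confluent; 48 h chemical exposure; 10% TCA fix, 0.1% SRB stain, A560 total protein. Gain or loss of signal fitted both directions vs DMSO control.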
# [16] = molecular target: Peroxisome proliferator-activated receptor gamma (Homo sapiens) (UniProt P37231); test: ATG_PPARg_TRANS: Attagene TRANS-FACTORIAL HepG2 Assay for human Peroxisome Proliferator-activated Receptor-gamma (PPARg) (AID 2283007; active = hit-call score of the fitted dose curve at least 0.9, where 1 is the maximum)
# In short: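 Twenty-four hours after chemical dosing of transiently transfected HepG2 cells, isolated RNA was converted to cDNA, reporter sequences amplified and 6-FAM-labelled, then HpaI-digested and analysed by capillary electrophoresis. Signal increase against DMSO was fitted.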
# [17] = molecular target: Nuclear receptor subfamily 1 group I member 2 (Homo sapiens) (UniProt O75469); test: ATG_PXR_TRANS: Attagene TRANS-FACTORIAL HepG2 Assay for human Pregnane X Receptor (PXR) (AID 2283008; active = hit-call score of the fitted dose curve at least 0.9, where 1 is the maximum)
# In short: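 Trans-factorial format: exogenous NR-Gal4 fusion activity, not endogenous factor, in transfected human HepG2 liver cells. After 24 h dosing, RNA isolated, reverse-transcribed, amplified and resolved by capillary electrophoresis; induction scored versus DMSO.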
# [18] = molecular target: human Retinoic Acid Receptor gamma (RARg), RARG (gene 5916) (UniProt P13631); test: ATG_RARg_TRANS: Attagene TRANS-FACTORIAL HepG2 Assay for human Retinoic Acid Receptor gamma (RARg) (AID 2283009; active = hit-call score of the fitted dose curve at least 0.9, where 1 is the maximum;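 as to AC50: AC50 is for reporter induction above DMSO meaning RARg activation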)
# In short: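 Readout: reporter transcript levels via RT-PCR, 6-FAM primer-extension labelling, HpaI digestion and capillary electrophoresis. Cells: HepG2 carrying transfected RARg-GAL4 chimera plus UAS reporter set. Dosing 24 h; DMSO negative control.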
# [19] = molecular target: human RAR-related Orphan Receptor beta (RORb), RORB (gene 6096) (UniProt Q92753); test: ATG_RORb_TRANS: Attagene TRANS-FACTORIAL HepG2 Assay for human RAR-related Orphan Receptor beta (RORb) (AID 2283010; active = hit-call score of the fitted dose curve at least 0.9, where 1 is the maximum;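 as to AC50: potency for increased reporter mRNA meaning activation of RORb-Gal4 chimera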)
# In short: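 HepG2, transient MRTU transfection (GAL4-UAS reporters, exogenous NR-Gal4 chimeras); 24 h compound exposure; total RNA → RT-PCR → 6-FAM primer extension → HpaI digest → CE fluorescence. Positive direction vs DMSO baseline.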
# [20] = BSK_3C_uPAR: BioMAP Diversity Plus: 3C Assay for Urokinase-type plasminogen activator receptor (uPAR) Biomarker Activity (AID 2282998); conditions: BioMAP 3C HUVEC, uPAR biomarker ELISA; actives raise or lower the signal
# In short: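 In this endothelial cell-based assay, human umbilical vein primary cells were treated with chemicals and harvested at 24 h. uPAR was quantified using ELISA, with gains or losses fitted relative to DMSO controls.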
# human Retinoic Acid Receptor beta (RARb), RARB (gene 5915), sequence (P10826 whole entry, looked up): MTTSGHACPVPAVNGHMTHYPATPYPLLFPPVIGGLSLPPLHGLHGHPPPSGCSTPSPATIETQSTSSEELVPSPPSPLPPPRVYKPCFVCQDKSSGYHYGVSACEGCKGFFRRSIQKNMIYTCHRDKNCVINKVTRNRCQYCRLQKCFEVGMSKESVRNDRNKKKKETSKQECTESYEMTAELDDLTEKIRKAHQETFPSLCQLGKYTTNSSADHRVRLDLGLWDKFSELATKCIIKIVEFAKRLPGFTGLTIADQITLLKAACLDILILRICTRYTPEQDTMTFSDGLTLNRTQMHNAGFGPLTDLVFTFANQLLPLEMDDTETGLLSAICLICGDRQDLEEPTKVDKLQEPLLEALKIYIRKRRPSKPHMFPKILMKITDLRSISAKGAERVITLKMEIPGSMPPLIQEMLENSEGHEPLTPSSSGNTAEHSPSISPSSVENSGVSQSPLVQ
# Nuclear receptor subfamily 1 group I member 2 (Homo sapiens), sequence (O75469 whole entry, looked up, the tested form may be a part): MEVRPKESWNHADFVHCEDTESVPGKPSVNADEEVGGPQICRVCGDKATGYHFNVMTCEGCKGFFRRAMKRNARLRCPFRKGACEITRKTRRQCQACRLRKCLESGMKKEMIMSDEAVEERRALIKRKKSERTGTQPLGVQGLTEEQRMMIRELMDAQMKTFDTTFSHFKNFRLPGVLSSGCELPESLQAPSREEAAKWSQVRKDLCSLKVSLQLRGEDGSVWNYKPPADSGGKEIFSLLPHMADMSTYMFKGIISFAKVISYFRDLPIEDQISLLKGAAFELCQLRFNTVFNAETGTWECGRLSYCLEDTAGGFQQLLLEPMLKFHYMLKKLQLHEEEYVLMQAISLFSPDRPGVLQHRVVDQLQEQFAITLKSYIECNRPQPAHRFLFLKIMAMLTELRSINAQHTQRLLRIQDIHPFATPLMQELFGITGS
# Myc proto-oncogene protein (Homo sapiens), sequence (P01106 whole entry, looked up, the tested form may be a part): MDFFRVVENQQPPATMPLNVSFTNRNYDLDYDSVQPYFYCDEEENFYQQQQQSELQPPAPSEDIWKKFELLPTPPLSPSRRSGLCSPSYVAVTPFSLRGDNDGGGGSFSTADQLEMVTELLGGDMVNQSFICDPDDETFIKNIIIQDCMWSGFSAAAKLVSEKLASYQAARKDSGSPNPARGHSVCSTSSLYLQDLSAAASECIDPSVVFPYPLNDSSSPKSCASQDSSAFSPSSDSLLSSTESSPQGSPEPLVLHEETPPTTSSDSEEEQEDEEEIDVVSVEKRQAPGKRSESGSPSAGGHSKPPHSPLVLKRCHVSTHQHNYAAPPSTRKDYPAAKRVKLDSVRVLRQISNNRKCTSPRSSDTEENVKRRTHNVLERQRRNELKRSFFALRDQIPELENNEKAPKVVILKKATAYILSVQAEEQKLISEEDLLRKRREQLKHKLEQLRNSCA
# Retinoic acid receptor alpha (Homo sapiens), sequence (P10276 whole entry, looked up, the tested form may be a part): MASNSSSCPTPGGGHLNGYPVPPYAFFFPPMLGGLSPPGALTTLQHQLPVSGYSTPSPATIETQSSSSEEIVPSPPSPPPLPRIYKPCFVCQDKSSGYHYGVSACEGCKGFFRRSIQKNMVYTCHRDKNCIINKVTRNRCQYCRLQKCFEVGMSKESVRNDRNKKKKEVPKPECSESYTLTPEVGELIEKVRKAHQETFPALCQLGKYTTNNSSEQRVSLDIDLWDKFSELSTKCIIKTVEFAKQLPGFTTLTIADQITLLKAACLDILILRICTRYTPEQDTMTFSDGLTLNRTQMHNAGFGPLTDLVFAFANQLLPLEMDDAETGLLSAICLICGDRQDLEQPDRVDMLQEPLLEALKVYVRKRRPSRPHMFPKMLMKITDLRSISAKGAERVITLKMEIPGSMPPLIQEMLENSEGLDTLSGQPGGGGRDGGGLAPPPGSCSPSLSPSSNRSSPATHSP
# Peroxisome proliferator-activated receptor gamma (Homo sapiens), sequence (P37231 whole entry, looked up): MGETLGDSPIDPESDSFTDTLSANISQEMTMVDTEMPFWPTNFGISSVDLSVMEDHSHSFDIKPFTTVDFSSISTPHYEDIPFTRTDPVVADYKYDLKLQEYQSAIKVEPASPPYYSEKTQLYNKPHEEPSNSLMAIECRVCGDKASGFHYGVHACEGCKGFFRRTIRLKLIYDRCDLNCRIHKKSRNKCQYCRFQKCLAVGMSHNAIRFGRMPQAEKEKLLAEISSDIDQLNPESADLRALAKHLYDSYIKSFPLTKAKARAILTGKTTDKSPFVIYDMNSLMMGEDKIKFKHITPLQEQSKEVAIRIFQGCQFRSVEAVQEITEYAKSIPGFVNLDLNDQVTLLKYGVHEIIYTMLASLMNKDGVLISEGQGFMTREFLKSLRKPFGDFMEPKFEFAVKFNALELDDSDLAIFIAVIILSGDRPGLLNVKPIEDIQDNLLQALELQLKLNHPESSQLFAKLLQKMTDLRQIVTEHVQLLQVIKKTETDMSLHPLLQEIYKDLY
# Cellular tumor antigen p53 (Homo sapiens), sequence (P04637 whole entry, looked up): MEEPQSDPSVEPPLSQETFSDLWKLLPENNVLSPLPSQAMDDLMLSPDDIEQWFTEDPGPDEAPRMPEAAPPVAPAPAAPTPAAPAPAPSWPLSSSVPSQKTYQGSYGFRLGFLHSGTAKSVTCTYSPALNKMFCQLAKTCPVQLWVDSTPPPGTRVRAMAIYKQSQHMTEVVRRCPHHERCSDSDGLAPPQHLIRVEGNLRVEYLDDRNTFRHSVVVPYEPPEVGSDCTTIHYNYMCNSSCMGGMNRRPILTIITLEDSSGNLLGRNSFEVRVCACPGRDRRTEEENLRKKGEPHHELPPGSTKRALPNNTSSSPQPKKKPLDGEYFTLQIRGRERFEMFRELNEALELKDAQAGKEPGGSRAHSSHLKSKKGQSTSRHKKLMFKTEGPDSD
# human Retinoic Acid Receptor gamma (RARg), RARG (gene 5916), sequence (P13631 whole entry, looked up, the tested form may be a part): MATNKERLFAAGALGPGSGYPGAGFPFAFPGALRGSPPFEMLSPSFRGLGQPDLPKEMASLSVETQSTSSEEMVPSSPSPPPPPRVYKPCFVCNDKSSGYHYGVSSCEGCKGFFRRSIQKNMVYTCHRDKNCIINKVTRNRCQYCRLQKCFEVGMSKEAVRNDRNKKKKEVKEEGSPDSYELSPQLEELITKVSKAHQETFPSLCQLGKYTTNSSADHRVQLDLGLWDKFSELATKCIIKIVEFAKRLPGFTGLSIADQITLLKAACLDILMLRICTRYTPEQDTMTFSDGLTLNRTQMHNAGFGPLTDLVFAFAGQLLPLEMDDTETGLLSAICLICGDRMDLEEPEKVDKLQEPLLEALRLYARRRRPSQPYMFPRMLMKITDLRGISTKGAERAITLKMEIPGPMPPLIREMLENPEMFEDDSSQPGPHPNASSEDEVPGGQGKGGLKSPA
# human Peroxisome Proliferator-activated Receptor delta (PPARd), PPARD (gene 5467), sequence (Q03181 whole entry, looked up, the tested form may be a part): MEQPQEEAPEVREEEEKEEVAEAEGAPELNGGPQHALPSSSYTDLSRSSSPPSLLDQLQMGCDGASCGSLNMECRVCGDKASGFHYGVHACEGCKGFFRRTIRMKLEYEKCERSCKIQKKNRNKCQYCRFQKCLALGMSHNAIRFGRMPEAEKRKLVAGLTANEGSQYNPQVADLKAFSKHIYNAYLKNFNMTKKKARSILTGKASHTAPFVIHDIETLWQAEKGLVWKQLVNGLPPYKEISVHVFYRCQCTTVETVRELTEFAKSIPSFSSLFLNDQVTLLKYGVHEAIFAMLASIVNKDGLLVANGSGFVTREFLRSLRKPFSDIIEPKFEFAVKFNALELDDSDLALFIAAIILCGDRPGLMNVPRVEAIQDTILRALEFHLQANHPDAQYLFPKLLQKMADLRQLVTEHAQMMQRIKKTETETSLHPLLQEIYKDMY
# human RAR-related Orphan Receptor beta (RORb), RORB (gene 6096), sequence (Q92753 whole entry, looked up, the tested form may be a part): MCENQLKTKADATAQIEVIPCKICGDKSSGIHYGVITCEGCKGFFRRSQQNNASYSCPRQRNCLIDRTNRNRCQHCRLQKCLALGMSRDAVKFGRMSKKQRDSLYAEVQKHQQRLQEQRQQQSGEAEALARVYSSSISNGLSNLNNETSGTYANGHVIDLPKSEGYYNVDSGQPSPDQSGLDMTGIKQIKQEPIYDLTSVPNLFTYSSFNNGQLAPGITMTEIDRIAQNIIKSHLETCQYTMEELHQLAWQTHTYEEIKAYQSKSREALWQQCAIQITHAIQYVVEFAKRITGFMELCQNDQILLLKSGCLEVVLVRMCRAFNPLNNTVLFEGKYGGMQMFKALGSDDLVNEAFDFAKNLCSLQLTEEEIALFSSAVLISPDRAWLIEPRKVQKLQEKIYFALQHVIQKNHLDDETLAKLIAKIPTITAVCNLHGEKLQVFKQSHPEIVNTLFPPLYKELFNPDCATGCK
# human Peroxisome Proliferator-activated Receptor alpha (PPARa), PPARA (gene 5465), sequence (Q07869 whole entry, looked up, the tested form may be a part): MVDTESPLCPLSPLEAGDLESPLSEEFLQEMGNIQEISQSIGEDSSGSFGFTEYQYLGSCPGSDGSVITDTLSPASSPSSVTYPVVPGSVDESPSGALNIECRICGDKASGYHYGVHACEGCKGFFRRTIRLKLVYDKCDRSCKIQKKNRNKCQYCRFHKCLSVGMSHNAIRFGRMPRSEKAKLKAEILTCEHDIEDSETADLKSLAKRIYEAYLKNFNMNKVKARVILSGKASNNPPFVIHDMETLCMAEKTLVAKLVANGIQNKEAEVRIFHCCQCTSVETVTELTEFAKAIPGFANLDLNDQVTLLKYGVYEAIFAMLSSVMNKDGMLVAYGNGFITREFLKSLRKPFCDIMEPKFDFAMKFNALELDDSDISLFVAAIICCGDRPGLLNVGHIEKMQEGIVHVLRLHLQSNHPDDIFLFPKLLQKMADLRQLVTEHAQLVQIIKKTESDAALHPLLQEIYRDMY
smiles,measurement,setting,value
CCC(C)(C)c1ccc(O)c(C(C)(C)CC)c1,outcome,[1],inactive
same,outcome,[2],inactive
same,outcome,[3],inactive
same,AC50,[4],11.1 µM (active)
same,outcome,[5],inactive
same,outcome,[6],inactive
same,AC50,[7],12 µM (active)
same,AC50,[8],11.5 µM (active)
same,AC50,[9],11.1 µM (active)
same,AC50,[10],55.2 µM (active)
same,AC50,[11],52 µM (active)
same,AC50,[12],12.4 µM (active)
same,outcome,[13],inactive
same,outcome,[14],inactive
same,AC50,[15],8.85 µM (active)
same,AC50,[16],33.4 µM (active)
same,AC50,[17],12.6 µM (active)
same,AC50,[18],27.4 µM (active)
same,AC50,[19],27.3 µM (active)
C[C@]12CCC(=O)C[C@@H]1CC[C@@H]1[C@@H]2CC[C@]2(C)[C@@H](O)CC[C@@H]12,outcome,[1],inactive
same,outcome,[2],inactive
same,AC50,[3],57.9 µM (active)
same,outcome,[3],inactive
same,AC50,[4],61.4 µM (active) and 57.3 µM (active)
same,outcome,[4],inactive
same,AC50,[5],86.1 µM (active)
same,outcome,[5],inactive
same,outcome,[7],inactive
same,outcome,[8],inactive
same,outcome,[9],inactive
same,outcome,[10],inactive
same,outcome,[12],inactive
same,AC50,[15],18.3 µM (active)
same,outcome,[16],inactive
same,AC50,[17],11.9 µM (active)
same,outcome,[17],inactive
same,outcome,[18],inactive
same,outcome,[19],inactive
CCOP(=S)(OCC)SCSP(=S)(OCC)OCC,outcome,[1],inactive
same,outcome,[2],inactive
same,outcome,[3],inactive
same,outcome,[4],inactive
same,outcome,[5],inactive
same,outcome,[6],inactive
same,outcome,[7],inactive
same,outcome,[8],inactive
same,outcome,[9],inactive
same,outcome,[12],inactive
same,outcome,[13],inactive
same,outcome,[14],inactive
same,outcome,[15],inactive
same,outcome,[16],inactive
same,AC50,[17],0.168 µM (active)
same,outcome,[18],inactive
O=C1C2(Cl)C3(Cl)C4(Cl)C(Cl)(Cl)C5(Cl)C3(Cl)C1(Cl)C5(Cl)C24Cl (stereo not drawn),AC50,[1],17.2 µM (active)
same,outcome,[1],inactive
same,outcome,[2],inactive
same,AC50,[3],16.5 µM (active)
same,outcome,[3],inactive
same,AC50,[4],6.04 µM (active)
same,outcome,[4],inactive
same,AC50,[5],16.7 µM (active)
same,outcome,[5],inactive
same,outcome,[6],inactive
same,AC50,[7],7.03 µM (active)
same,AC50,[20],7.28 µM (active)
same,AC50,[8],10.2 µM (active)
same,AC50,[9],10.4 µM (active)
same,outcome,[11],inactive
same,AC50,[12],10.8 µM (active)
same,outcome,[13],inactive
same,outcome,[14],inactive
same,AC50,[15],4.9 µM (active)
same,outcome,[16],inactive
same,AC50,[17],2.11 µM (active) and 2.9 µM (active) and 6.2 µM (active)
same,outcome,[17],inactive
same,outcome,[18],inactive
same,outcome,[19],inactive
O=C(O)C(F)(F)C(F)(F)C(F)(F)C(F)(F)C(F)(F)C(F)(F)F,outcome,[1],inactive
same,outcome,[2],inactive
same,outcome,[3],inactive
same,AC50,[4],212 µM (active) and 219 µM (active)
same,outcome,[4],inactive
same,outcome,[5],inactive
same,outcome,[6],inactive
same,outcome,[7],inactive
same,outcome,[20],inactive
same,outcome,[8],inactive
same,outcome,[9],inactive
same,AC50,[10],18.2 µM (active) and 20.7 µM (active)
same,outcome,[11],inactive
same,outcome,[12],inactive
same,outcome,[13],inactive
same,outcome,[14],inactive
same,AC50,[16],65.4 µM (active) and 72.5 µM (active)
same,outcome,[16],inactive
same,outcome,[17],inactive
same,outcome,[18],inactive
same,outcome,[19],inactive
Clc1nc(Cl)nc(Cl)n1,outcome,[1],inactive
same,outcome,[2],inactive
same,outcome,[3],inactive
same,outcome,[4],inactive
same,outcome,[5],inactive
same,outcome,[6],inactive
same,outcome,[10],inactive
same,outcome,[11],inactive
same,outcome,[16],inactive
